Assay results as given in PubChem BioAssay (Tox21).
Results filed as inconclusive are left out. The source made the active and inactive calls. Unless noted, calls follow the shape of the dose curve; as a rule, active = well fitted curve in the direction sought with a large enough effect in the repeat runs; inconclusive = weak or mixed curves; inactive = no such curve, though single readings can be large; an effect the other way counts as inactive or inconclusive.

Legend:
[1] = qHTS assay to identify aromatase inhibitors - cell viability counter screen (AID 743084);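 also: cells stimulated with testosterone during compound exposure; nearly all actives have a fitted effect of over 55% in size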
[2] = target: Aryl hydrocarbon receptor (Homo sapiens) (UniProt P35869); assay: qHTS assay to identify small molecule that activate the aryl hydrocarbon receptor (AhR) signaling pathway (AID 743085);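 also: HG2L7.5c1 human HepG2 liver cells with stably integrated DRE-driven firefly reporter; series mostly up to about 70 µM; nearly all actives have a fitted effect of over 15% in size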
Aryl hydrocarbon receptor (Homo sapiens), sequence (P35869 whole entry, looked up): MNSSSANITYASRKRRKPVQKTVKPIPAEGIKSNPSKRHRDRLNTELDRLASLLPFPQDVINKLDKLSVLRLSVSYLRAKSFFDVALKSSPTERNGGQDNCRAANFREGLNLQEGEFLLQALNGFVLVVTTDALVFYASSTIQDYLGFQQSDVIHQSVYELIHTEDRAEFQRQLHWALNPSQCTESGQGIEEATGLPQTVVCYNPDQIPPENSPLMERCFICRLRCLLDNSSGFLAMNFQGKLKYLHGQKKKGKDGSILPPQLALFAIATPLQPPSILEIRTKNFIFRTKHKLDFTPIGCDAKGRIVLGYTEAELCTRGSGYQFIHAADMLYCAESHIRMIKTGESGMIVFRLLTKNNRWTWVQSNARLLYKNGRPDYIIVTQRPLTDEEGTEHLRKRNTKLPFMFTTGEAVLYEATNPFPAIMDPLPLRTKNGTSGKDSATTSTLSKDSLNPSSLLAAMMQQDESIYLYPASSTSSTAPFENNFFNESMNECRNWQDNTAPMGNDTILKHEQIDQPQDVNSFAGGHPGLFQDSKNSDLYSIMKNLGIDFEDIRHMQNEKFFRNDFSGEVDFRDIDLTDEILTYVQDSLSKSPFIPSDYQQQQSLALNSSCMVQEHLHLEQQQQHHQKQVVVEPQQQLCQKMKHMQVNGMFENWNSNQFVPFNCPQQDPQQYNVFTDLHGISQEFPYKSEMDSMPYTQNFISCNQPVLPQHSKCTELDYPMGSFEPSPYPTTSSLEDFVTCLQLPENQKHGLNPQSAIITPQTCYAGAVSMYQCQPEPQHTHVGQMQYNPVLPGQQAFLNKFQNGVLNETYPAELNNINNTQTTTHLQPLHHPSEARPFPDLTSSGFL
Procedure, shortened: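 24 h compound exposure, 37C, HepG2-derived HG2L7.5c1 cells with DRE-responsive luciferase. Readouts: fluorescence viability, then luminescence at room temperature after 30 min.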

[3] = target: Peroxisome proliferator-activated receptor gamma (Homo sapiens) (UniProt P37231); assay: qHTS assay to identify small molecule agonists of the peroxisome proliferator-activated receptor gamma (PPARg) signaling pathway (AID 743094; active = well fitted activation curve with a large enough effect in the signal ratio in the repeat runs, not every such curve was filed as active; the % refers to the signal ratio)
Peroxisome proliferator-activated receptor gamma (Homo sapiens), sequence (P37231 whole entry, looked up): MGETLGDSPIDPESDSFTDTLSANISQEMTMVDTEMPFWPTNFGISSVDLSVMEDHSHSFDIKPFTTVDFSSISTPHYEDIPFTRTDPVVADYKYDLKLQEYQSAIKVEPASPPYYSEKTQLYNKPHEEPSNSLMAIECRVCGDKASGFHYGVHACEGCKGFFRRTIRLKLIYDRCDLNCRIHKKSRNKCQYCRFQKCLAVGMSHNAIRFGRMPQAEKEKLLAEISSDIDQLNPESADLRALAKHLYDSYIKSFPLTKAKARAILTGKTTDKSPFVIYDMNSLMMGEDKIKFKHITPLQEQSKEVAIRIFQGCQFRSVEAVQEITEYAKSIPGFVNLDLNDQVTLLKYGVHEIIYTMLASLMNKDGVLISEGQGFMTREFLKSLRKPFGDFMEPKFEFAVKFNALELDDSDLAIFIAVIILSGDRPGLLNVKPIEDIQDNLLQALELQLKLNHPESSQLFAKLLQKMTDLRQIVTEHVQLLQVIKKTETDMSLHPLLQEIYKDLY
Procedure, shortened: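 Agonist activity was taken from a beta-lactamase reporter (FRET substrate, 1 h at room temperature) in HEK293H cells carrying a PPARg UAS-bla construct. Compounds in DMSO were incubated 17 h at 37C after a 5 h cell pre-incubation.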

[4] = target: Peroxisome proliferator-activated receptor gamma (Homo sapiens) (UniProt P37231); assay: qHTS assay to identify small molecule antagonists of the peroxisome proliferator-activated receptor gamma (PPARg) signaling pathway (AID 743191; calls by dose curve; also: series mostly up to about 63 µM; nearly all actives have a fitted effect of over 30% in size)
Procedure, shortened: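 GeneBLAzer PPARg UAS-bla HEK293H cells, 5 h post-plating, exposed to compounds 17 h at 37C. LiveBLAzer B/G FRET substrate added for 1 h at room temperature; beta-lactamase reporter read by fluorescence intensity.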

[5] = qHTS assay to identify small molecule antagonists of the peroxisome proliferator-activated receptor gamma (PPARg) signaling pathway - cell viability counter screen (AID 743194); also: nearly all actives have a fitted effect of over 55% in size
Procedure, shortened: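 Cytotoxicity counter screen in PPARg-bla HEK293H cells, same wells as reporter assay. Compounds plus 50 nM rosiglitazone (final) for 17 h at 37 C, then viability read by CellTiter-Glo luminescence.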

[6] = qHTS assay for small molecule agonists of the antioxidant response element (ARE) signaling pathway (AID 743202; active = well fitted activation curve with a large enough effect in the signal ratio in the repeat runs, not every such curve was filed as active; the % refers to the signal ratio)
Procedure, shortened: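 HepG2 ARE-bla cells; 16 h treatment at 37 C; FRET-based beta-lactamase fluorescence read after 2 h substrate incubation at room temperature.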

[7] = qHTS assay for small molecule agonists of the antioxidant response element (ARE) signaling pathway - cell viability counter screen (AID 743203; calls by dose curve; also: nearly all actives have a fitted effect of over 55% in size)
Procedure, shortened: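 Viability counter screen: CellTiter-Glo luminescence, read after 30 min at room temperature, in ARE-bla HepG2 wells. Compound exposure lasted 16 h at 37C/5% CO2, following a 5 h pre-incubation of the cells after plating.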

[8] = qHTS assay for small molecule activators of the heat shock response signaling pathway - cell viability counter screen (AID 743209); also: nearly all actives have a fitted effect of over 50% in size
Procedure, shortened: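 Cytotoxicity counter screen run in the same wells as the heat-shock bla reporter assay: HeLa HSE-bla cells, 5 h compound exposure at 37 C, viability read by CellTiter-Glo luminescence.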

[9] = qHTS assay for small molecule activators of the heat shock response signaling pathway (AID 743210; active = well fitted activation curve with a large enough effect in the signal ratio in the repeat runs, with a control signal flat, not every such curve was filed as active; the % refers to the signal ratio;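 also: HeLa cells with beta-lactamase reporter driven by heat shock elements; series mostly up to about 63 µM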)
Procedure, shortened: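 Following overnight attachment, HSE-bla HeLa cells received test compounds for 5 h at 37 C; beta-lactamase activity was then detected via FRET substrate fluorescence.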

[10] = qHTS assay to identify small molecule agonists of the peroxisome proliferator-activated receptor delta (PPARd) signaling pathway - cell viability counter screen (AID 743211); also: nearly all actives have a fitted effect of over 55% in size
Procedure, shortened: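 Luminescent ATP viability assay (CellTiter-Glo, 30 min RT) in UAS-bla HEK293H cells carrying the PPAR delta reporter construct, 3000 cells/well, after a 17 h compound treatment at 37 C.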

[11] = target: Peroxisome proliferator-activated receptor delta (Homo sapiens) (UniProt Q03181); assay: qHTS assay to identify small molecule agonists of the peroxisome proliferator-activated receptor delta (PPARd) signaling pathway (AID 743212; calls by dose curve)
Peroxisome proliferator-activated receptor delta (Homo sapiens), sequence (Q03181 whole entry, looked up): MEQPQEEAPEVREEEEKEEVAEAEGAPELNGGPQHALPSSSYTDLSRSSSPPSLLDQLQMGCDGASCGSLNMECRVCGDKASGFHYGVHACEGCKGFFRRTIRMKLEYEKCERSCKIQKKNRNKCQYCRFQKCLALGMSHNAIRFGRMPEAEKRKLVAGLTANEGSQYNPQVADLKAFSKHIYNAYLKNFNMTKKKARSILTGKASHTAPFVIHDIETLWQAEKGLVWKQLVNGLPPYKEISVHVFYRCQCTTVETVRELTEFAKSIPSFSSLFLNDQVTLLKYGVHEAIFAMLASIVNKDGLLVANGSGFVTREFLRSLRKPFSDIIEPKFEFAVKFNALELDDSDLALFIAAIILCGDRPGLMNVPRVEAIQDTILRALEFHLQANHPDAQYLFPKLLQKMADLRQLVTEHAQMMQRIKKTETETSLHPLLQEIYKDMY
Procedure, shortened: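 Tox21 library screened in GeneBLAzer PPARd UAS-bla HEK293H cells. After compound treatment at 37 C, a FRET-based beta-lactamase substrate was applied for 2 h and fluorescence recorded.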

[12] = qHTS assay to identify small molecule antagonists of the peroxisome proliferator-activated receptor delta (PPARd) signaling pathway - cell viability counter screen (AID 743213); also: nearly all actives have a fitted effect of over 50% in size
Procedure, shortened: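 PPARd-bla HEK293H cells (3000/well) got compound plus 300 nM L165041 agonist for 17 h at 37 C. Viability in the same wells came from CellTiter-Glo luminescence after 30 min at room temperature.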

[13] = target: Bile acid receptor (Homo sapiens) (UniProt Q96RI1); assay: qHTS assay to identify small molecule antagonists of the farnesoid-X-receptor (FXR) signaling pathway (AID 743217; active = well fitted inhibition curve with a large enough effect in the signal ratio in the repeat runs, not every such curve was filed as active; the % refers to the signal ratio)
Bile acid receptor (Homo sapiens), sequence (Q96RI1 whole entry, looked up): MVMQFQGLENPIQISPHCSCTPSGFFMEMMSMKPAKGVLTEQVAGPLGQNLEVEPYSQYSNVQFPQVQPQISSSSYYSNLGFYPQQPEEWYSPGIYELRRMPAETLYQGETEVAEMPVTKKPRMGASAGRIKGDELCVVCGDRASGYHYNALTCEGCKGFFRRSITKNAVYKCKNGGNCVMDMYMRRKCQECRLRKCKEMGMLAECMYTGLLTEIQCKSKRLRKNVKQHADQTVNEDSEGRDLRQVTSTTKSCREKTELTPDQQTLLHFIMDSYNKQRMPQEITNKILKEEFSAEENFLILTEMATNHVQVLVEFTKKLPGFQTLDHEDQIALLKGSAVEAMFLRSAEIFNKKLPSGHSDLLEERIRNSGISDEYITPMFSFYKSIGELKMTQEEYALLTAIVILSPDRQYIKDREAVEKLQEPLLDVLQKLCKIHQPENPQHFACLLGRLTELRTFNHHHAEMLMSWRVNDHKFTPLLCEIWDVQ
Procedure, shortened: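 Antagonist mode: chenodeoxycholic acid at 50 uM final stimulates a UAS-driven beta-lactamase reporter in HEK 293T FXR-bla cells during 16 h, 37C compound exposure. Read-out is FRET substrate fluorescence after 2 h at room temperature.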

[14] = qHTS assay to identify small molecule agonists of the farnesoid-X-receptor (FXR) signaling pathway - cell viability counter screen (AID 743218); also: nearly all actives have a fitted effect of over 45% in size
Procedure, shortened: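 Viability counter screen in the same wells: CellTiter-Glo luminescence, 30 min room-temperature incubation, measured after the beta-lactamase read. Cells were GeneBLAzer FXR-UAS-bla HEK 293T, compound-treated 16 h at 37C.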

[15] = target: Bile acid receptor (Homo sapiens) (UniProt Q96RI1); assay: qHTS assay to identify small molecule agonists of the farnesoid-X-receptor (FXR) signaling pathway (AID 743220; active = well fitted activation curve with a large enough effect in the signal ratio in the repeat runs, not every such curve was filed as active; the % refers to the signal ratio)
Procedure, shortened: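 FXR-UAS-bla HEK 293T cells carrying a UAS-driven beta-lactamase reporter were plated for 5 h at 37C/5% CO2, then exposed to DMSO-dissolved Tox21 10K compounds for 16 h at 37C. A LiveBLAzer B/G FRET substrate was loaded for 2 h at room temperature before fluorescence reading.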

[16] = qHTS assay to identify small molecule antagonists of the farnesoid-X-receptor (FXR) signaling pathway - cell viability counter screen (AID 743221; active = well fitted cell-killing curve with a large enough effect in the repeat runs, not every such curve was filed as active; also: nearly all actives have a fitted effect of over 50% in size)
Procedure, shortened: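 In GeneBLAzer FXR-UAS-bla HEK 293T cells stimulated with 50 uM chenodeoxycholic acid (final), compounds acted for 16 h at 37 C. Viability was assessed afterwards by CellTiter-Glo luminescence.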

[17] = qHTS assay to identify small molecule that activate the aryl hydrocarbon receptor (AhR) signaling pathway - cell viability counter screen (AID 743086);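 also: HepG2 liver cells carrying the AhR DRE luciferase reporter; series mostly up to about 70 µM; nearly all actives have a fitted effect of over 45% in size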
Procedure, shortened: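 HepG2-AhR-luc (HG2L7.5c1) cells, 4000/well, treated 24 h at 37 C with compound; viability measured as CellTiter-Fluor fluorescence after 30 min in the same wells as the luciferase read.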

[18] = target: Peroxisome proliferator-activated receptor delta (Homo sapiens) (UniProt Q03181); assay: qHTS assay to identify small molecule antagonists of the peroxisome proliferator-activated receptor delta (PPARd) signaling pathway (AID 743215; active = well fitted inhibition curve with a large enough effect in the signal ratio in the repeat runs, not every such curve was filed as active; the % refers to the signal ratio;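 also: cells stimulated with agonist L165041 at 300 nM final during compound exposure; series mostly up to about 62 µM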)
Procedure, shortened: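 Agonist L165041 (300 nM final) added with compound to PPARd-bla HEK293H UAS-bla reporter cells; 17 h incubation at 37 C. Read-out: LiveBLAzer FRET substrate, 2 h at room temperature, fluorescence intensity.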

[19] = target: Vitamin D3 receptor (Homo sapiens) (UniProt P11473); assay: qHTS assay to identify small molecule agonists of the vitamin D receptor (VDR) signaling pathway (AID 743222; calls by dose curve)
Vitamin D3 receptor (Homo sapiens), sequence (P11473 whole entry, looked up): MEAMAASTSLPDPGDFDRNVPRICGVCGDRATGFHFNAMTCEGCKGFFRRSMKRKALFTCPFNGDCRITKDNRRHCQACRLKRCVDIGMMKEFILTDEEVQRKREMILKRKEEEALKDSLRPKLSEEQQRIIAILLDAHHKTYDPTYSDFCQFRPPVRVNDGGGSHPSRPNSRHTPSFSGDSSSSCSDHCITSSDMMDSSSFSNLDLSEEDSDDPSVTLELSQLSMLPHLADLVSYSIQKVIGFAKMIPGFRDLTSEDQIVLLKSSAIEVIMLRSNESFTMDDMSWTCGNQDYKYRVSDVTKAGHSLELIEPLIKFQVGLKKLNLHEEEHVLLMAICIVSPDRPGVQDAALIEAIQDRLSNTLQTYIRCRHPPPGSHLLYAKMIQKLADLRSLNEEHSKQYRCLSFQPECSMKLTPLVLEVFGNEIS
Procedure, shortened: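 Agonist mode, beta-lactamase reporter: fluorescence from LiveBLAzer B/G FRET substrate (2 h, room temperature) read after 16 h compound treatment at 37 C of VDR-bla cells, which were pre-incubated 4 h after seeding.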

[20] = target: Vitamin D3 receptor (Homo sapiens) (UniProt P11473); assay: qHTS assay to identify small molecule antagonists of the vitamin D receptor (VDR) signaling pathway (AID 743223; active = well fitted inhibition curve with a large enough effect in the signal ratio in the repeat runs, not every such curve was filed as active; the % refers to the signal ratio)
Procedure, shortened: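 Agonist 1alpha,25-dihydroxyvitamin D3 (3 nM in well) was added with each compound to VDR-bla cells preincubated 4 h. Cells stood 16 h at 37C, then FRET substrate 2 h at room temperature; fluorescence intensity recorded.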

Measured: Potency

CC(=O)Nc1ccccc1
inactive: [1] | [2] | [3] | [4] | [5] | [6] | [7] | [8] | [9] | [10] | [11] | [12] | [13] | [14] | [15] | [16]

O=P(OC(CCl)CCl)(OC(CCl)CCl)OC(CCl)CCl
inactive: [1] | [2] | [17] | [3] | [5] | [6] | [7] | [9] | [10] | [11] | [12] | [18] | [14] | [16] | [19] | [20]

O=S1(=O)CC=CC1
inactive: [1] | [2] | [3] | [4] | [5] | [6] | [7] | [8] | [9] | [10] | [11] | [12] | [14] | [16] | [20]

O=C(O)c1ccc(C(=O)O)cc1
inactive: [1] | [2] | [17] | [3] | [4] | [6] | [7] | [9] | [10] | [11] | [12] | [18] | [14] | [16] | [20]

Cc1ccc(S(N)(=O)=O)cc1
inactive: [1] | [2] | [3] | [4] | [5] | [6] | [7] | [9] | [10] | [11] | [12] | [14] | [15] | [16] | [19] | [20]

CC(=O)CC(=O)Nc1ccccc1
inactive: [1] | [2] | [17] | [3] | [4] | [7] | [8] | [9] | [10] | [11] | [12] | [18] | [13] | [14] | [15] | [16] | [20]

Nc1ccccc1[N+](=O)[O-]
inactive: [1] | [2] | [3] | [4] | [5] | [6] | [7] | [8] | [9] | [10] | [11] | [12] | [13] | [14] | [15] | [16]

CC(C)c1ccc(S(=O)(=O)O)cc1
inactive: [1] | [2] | [3] | [4] | [5] | [6] | [7] | [8] | [9] | [10] | [12] | [14] | [16]

CN(C)CCCN
inactive: [1] | [2] | [17] | [3] | [5] | [6] | [7] | [8] | [9] | [10] | [11] | [12] | [18] | [13] | [14] | [15] | [16] | [19] | [20]

CCCCCCCCCCCCOCCO
inactive: [1] | [2] | [17] | [3] | [4] | [6] | [7] | [9] | [10] | [12] | [14] | [16]

O=c1[nH]c(=O)n([C@H]2C[C@H](O)[C@@H](CO)O2)cc1Br
inactive: [1] | [2] | [3] | [4] | [5] | [6] | [7] | [8] | [9] | [10] | [11] | [12] | [13] | [14] | [15] | [16] | [20]

CCCCCCOCCO
inactive: [1] | [2] | [3] | [4] | [5] | [6] | [7] | [9] | [10] | [11] | [12] | [18] | [14] | [16] | [20]

C[C@H]1C[C@H]2[C@@H]3CCC4=CC(=O)C=C[C@]4(C)[C@@]3(F)[C@@H](O)C[C@]2(C)[C@@]1(O)C(=O)CO
inactive: [1] | [2] | [17] | [5] | [6] | [7] | [9] | [10] | [11] | [12] | [14] | [16]

CN(C)CCC(c1ccccc1)c1ccccn1 (stereo not given)
inactive: [1] | [2] | [17] | [6] | [7] | [8] | [9] | [10] | [11] | [12] | [14] | [16] | [19] | [20]

C/C=C1/CC2C=CC1C2 (stereo not given)
inactive: [1] | [2] | [17] | [3] | [6] | [7] | [8] | [9] | [10] | [11] | [12] | [14] | [16] | [20]

CC1=CC(=O)NS(=O)(=O)O1
inactive: [1] | [2] | [17] | [5] | [6] | [7] | [9] | [10] | [12] | [13] | [14] | [15] | [16] | [19] | [20]

CCCCCC(N)=O
inactive: [1] | [2] | [17] | [3] | [4] | [6] | [7] | [9] | [10] | [11] | [12] | [18] | [14] | [16] | [20]

CCN(CC)c1ccc(C(=O)c2ccccc2C(=O)O)c(O)c1
inactive: [1] | [2] | [17] | [5] | [6] | [7] | [8] | [9] | [10] | [12] | [14] | [16] | [19]
